# Assay outcomes deposited in PubChem by Center for Chemical Genomics, University of Michigan.
# Dicer inh: human Dicer pre-microRNA cleavage inhibition. 6% of 47,000 active. z-score at 25 µM. Q9UPY3. cat-ELCCA pre-miR-21 Dicer processing, chemiluminescence; active compounds read high; in the data active means z-score above about 3, passing the limit was not always enough;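 further: plate controls were vehicle for no effect and no enzyme for full effect; higher signal means more uncleaved substrate so more Dicer inhibition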
# An asterisk follows results filed as active. The sample as a whole holds a higher share of hits than the screen did.
SMILES,Dicer inh
O=C1OC(c2ccccc2Cl)Sc2ccccc21 (stereo unspecified),1.5
O=C(O)c1ccccc1N1C(=O)C2C3c4ccccc4C(c4ccccc43)C2C1=O (stereo unspecified),4.6*
Cc1ccc2ccc(C(Nc3ccccn3)c3cccs3)c(O)c2n1 (stereo unspecified),2.8
CCOc1cc(C2C(C#N)=C(N)Oc3c2c(C)nn3-c2ccccc2)ccc1O (stereo unspecified),-7.3
COc1ccc(C2SCCN2S(=O)(=O)c2ccc(Br)cc2)cc1 (stereo unspecified),3.7*
Cc1cccc(C(=O)/C=C\Nc2ccc(Cl)cn2)c1,-0.04
CN(C)CCN(Cc1ccccc1)C(=O)C(C(=O)c1ccc(F)cc1)n1ccccc1=O (stereo unspecified),11
CCN(CC)C1=C(C(=O)c2ccccc2)N(CC(N)=O)S(=O)(=O)c2ccccc21,3.1*
CCOC(=O)c1cc(C)nc2ccc(Br)cc12,-0.87
O=C(NCc1sccc1COc1ccc(Cl)cc1)Nc1ccccc1F,4.5*
CCCc1c(C)nc(SCC(=O)C(C)(C)C)[nH]c1=O,0.38
Nc1ccc2oc(-c3cccc(-c4nc5cc(N)ccc5o4)n3)nc2c1,-4.8
Cc1ccc(C2CN=NC23C(=O)c2ccccc2OC3c2ccccc2)cc1 (stereo unspecified),1.2
Cc1ccc(NCN2C(=O)c3ccccc3C2=O)c(C)c1,0.9
CCOc1ccc(N2CC(c3nc4ccccc4n3CC)CC2=O)cc1 (stereo unspecified),2.9
CCCc1c(Cc2c(F)cccc2Cl)c(=O)oc2cc(OS(=O)(=O)c3cc(C)c(Cl)cc3Cl)ccc12,0.72
CSc1n[nH]c(-c2cc(C(F)(F)F)cc(C(F)(F)F)c2)n1,43
CC1=C(C(=O)OCC2CCCO2)C(c2coc3ccc(Cl)cc3c2=O)C2=C(CC(C)(C)CC2=O)N1 (stereo unspecified),3.2*
Cc1ccc(CNC2(NC(=O)c3ccc(C(F)(F)F)cc3)C(=O)c3ccccc3C2=O)cc1,0.03
CCc1ccc(N2C(=O)C3NN=C(C(=O)OCc4ccccc4)C3C2=O)cc1 (stereo unspecified),0.43
COC(=O)c1ccc(Cl)cc1NC(=O)c1ccccc1Cl,0.31
Clc1ccc(-c2nc3ccccc3[nH]2)cc1,-1.5
CCOc1ccc(C2c3c(oc4ccc(C)cc4c3=O)C(=O)N2c2ccccn2)cc1 (stereo unspecified),1.1
Nc1nc(-c2ccc3ccccc3c2)cs1,0.5
Nc1ccc2oc(-c3ccccc3F)nc2c1,2.3
SMILES,Dicer inh
O=C(O)c1cccnc1,1.2
COc1ccc(C(=O)CC2(O)C(=O)N(C(C)C)c3ccccc32)cc1OC (stereo unspecified),0.88
COc1cc(C(=O)O)cc(Br)c1OC,0.34
CS/C(=N/S(=O)(=O)c1ccc(-n2nc(C(F)(F)F)cc2-c2cccs2)cc1)N/N=C/c1ccccc1,-0.44
COc1cc(S(=O)(=O)n2cnc(C)c2)ccc1F,-0.39
COc1cccc(C2Oc3ccccc3C3CC(c4cccs4)=NN32)c1OC (stereo unspecified),20*
Cn1c2c(c(=O)[nH]c1=O)C(c1ccc(F)cc1)C1=C(N2)c2ccccc2C1=O (stereo unspecified),-0.29
O=C(c1cccs1)N1CCCCC1c1ccccn1 (stereo unspecified),-1.2
COc1cc(C2Nc3ccccc3NC3=C2C(=O)CC(c2ccc(OC)c(OC)c2)C3)ccc1O (stereo unspecified),-0.72
COc1ccc(C2Nc3ccccc3NC3=C2C(=O)CC(c2ccccc2)C3)c(OC)c1 (stereo unspecified),1.7
O=C(Cn1nc2sc3ccccc3n2c(=O)c1=O)c1ccc(Cl)cc1,7.1
CCOC(=O)c1ccc(-n2nc(C)cc2C)cc1,-0.71
Cc1nnsc1C(=O)Nc1cc(-c2ccccc2)nn1C,-1.2
COC(=O)C1=C(C)NC2=C(C(=O)CCC2)C1c1ccc(Br)cc1 (stereo unspecified),-0.9
O=C(CC1SC(=Nc2ccccc2)NC1=O)NCc1ccccc1 (stereo unspecified),-0.3
S=C(NC1CCCCCCC1)N1CCN(c2ncnc3scc(-c4ccccc4)c23)CC1,-1.8
Cc1cc(F)ccc1S(=O)(=O)N(C(=O)C(C)C)c1ccc2oc(=O)sc2c1,5*
CN(NC(=O)NC(=O)c1c(Cl)cccc1Cl)c1ccc(Cl)cc1[N+](=O)[O-],-0.32
CCCS(=O)(=O)N1CCN(C(=O)c2ccco2)CC1,2.7
COC(=O)c1cc(OC)c(OC)cc1N1C(=O)CC(c2cc(OC)c(OC)c(OC)c2)CC1=O,1.8
CC(Oc1ccc(Cl)cc1Cl)C(=O)Oc1ccc(Cl)cc1Cl (stereo unspecified),8.2
Cc1nnc(NC(=O)c2nn(-c3ccccc3)nc2C)s1,-1.2
COc1ccc(Br)c(C(=O)/C(C#N)=C/c2ccc(N(C)C)cc2)c1,6.2*
COc1nccnc1NS(=O)(=O)c1ccc(NC(=O)c2cc(Cl)cc(Cl)c2)cc1,2.2
O=C(NNC(=S)Nc1ccc(F)cc1)c1ccccc1Cl,4.7*
O=C(Cc1c(F)cccc1Cl)NC(=O)Nc1ccc(F)c(Cl)c1,3.9*
Cc1nnc2n1NC(c1ccc(Cl)cc1)C(C(=O)NCC1CCCO1)S2 (stereo unspecified),2.4
CCNc1nc(-c2ccccc2)cs1,3.3*
C(=C\c1ccco1)/C1=NN(Cc2ccccc2)CC1,0.78
Cc1nc(-c2coc3c(C)c(O)c(CN(C)C)cc3c2=O)cs1,-0.18
